# Source: PubChem BioAssay AID1745847 (National Center for Advancing Translational Sciences (NCATS), 2022)
# Screen size: about 2,100 compounds; about 670 (32%) were called active. Roughly 50% stayed inconclusive and do not appear here. Calls come from the whole dose curve; as a rule, active = well fitted inhibition curve with a large enough effect; inconclusive = small, poorly fitted or top-dose-only effect; inactive = no such curve, though single readings can be large or run the other way. Some of the results follow.
# Assay: CMV-Luciferase Counterscreen for Inhibitors of ATXN expression; note: nearly all actives have a fitted effect of over 55% in size
# Settings: HEK-293 CMV-luciferase reporter, luminescence, 24 h; series mostly up to 57.5 µM
# Text: PI: Daniel Scoles Ph.D. University of Utah School of Medicine, Salt Lake City, Utah MLPCN Grant: NS073009 Spinocerebellar ataxia type 2 (SCA2) is a multisystem neurodegenerative disease caused by a dominantly acting mutation leading to expansion of a polyQ domain in the ataxin-2 protein (ATXN2). SCA2 patients develop progressive ataxia and later lose function in other neuronal systems. Prominent parkinsonian signs develop in some patients. Like many neurodegenerative disorders, no symptomatic or disease-modifying treatments are known. The primary objective of the proposed research is to identify compounds inhibiting ATXN2 expression and to test them for efficacy in SCA2 mouse models. We have developed a cell-based assay paired with an in vivo mouse model using identical luciferase expression constructs. This approach takes advantage of an ATXN2-luciferase transgene, with the luciferase gene flanked by the upstream and downstream portions of the ATXN2 gene. Here we describe a 5-7 dose quantitative high thoroughput screen (qHTS) for compounds lowering ATXN2 expression. We screened the NIH Molecular Libraries Small Molecule Repository (MLSMR) and NCGC's mechanistically annotated (MIPE) and drug repurposing (NPC) collections of compounds for lowering expression of an ATXN2-luciferase reporter in HEK-293 cells. The assay is a multiplexed cell viability assay to ensure target reduction in the absence of cytotoxicity. Secondary qHTS assays included a CMV-luciferase reporter expressed in HEK-293 cells as well as a biochemical assay using recombinant luciferase to detect inhibitors of the reporter enzyme. Compounds that inhibit ATXN2 expression but is not cytotoxic were selected for confirmatory and secondary screens.
# PROTOCOL TABLE (as described by Inglese J, Shamu CE and Guy RK. 2007) SEQUENCE No. (e.g., 1, 2, 3, etc.); PARAMETER (e.g., Cells, Incubation, Reagent, etc.); VALUE; DESCRIPTION. 1; Cells; 4 uL; white, solid bottom, 1536-well Greiner assay plate. 2; Incubation; 2 hr; 37 degree C in 5% humidified CO2. 3; Compounds; 23 nL; Kalypsis pintool (Wako USA) equipped with a 1536-well pin head. 4; Incubation; 24 hr; 37 degree C in 5% humidfified CO2. 5; Reagent; 1 uL; Gly-Phe-7-Amino-4-trifluoromethylcoumarin. 6; Incubation; 30 min; 37 degree C in 5% humidfified CO2. 7; Detection; Fluorescence; Viewlux plate reader (PerkinElmer). 8; Reagent; 3 uL; SteadyGlo luciferase solution (Promega). 9; Incubation; 5 min; room temperature. 10; Detection; Luminescence; ViewLux plate reader (PerkinElmer). NOTES (numbers refer to Sequence numbers above) 1. HEK-293 cells expressing CMV-luciferase reporter (designated as SC cells) were suspended in phenol-red free DMEM and dispensed in assay plates using a Multidrop Combi dispenser (Thermo Fisher Scientific). 2. Assay plates were incubated. Evaporation was prevented by covering assay plates with metal lids containing holes to allow gas diffusion. 3. Compounds were added in a dose response manner with the final concentrations of 57, 11.4, 2.28, 0.46, 0.091, 0.018, 0.0037 uM. Vehicle-only plates, with DMSO being pin-transferred to columns 5-48, were inserted uniformly at the beginning and the end of each library to monitor and record any shifts in assay performance. 5. 125 uM Gly-Phe-7-Amino-4-trifluoromethylcoumarin (MP Biomedicals) working concentration was used at a final concentration of 25 uM. 7. To assess cell viability; the assay plates were read using the ViewLux high-throughput CCD imager (PerkinElmer), wherein single end-point fluorescence measurement was acquired (excitation 405/10; emission 540/25 nm). 8. Detection reagent SteadyGlo Luciferase (Promega) was added to the assay plate. 10. Luminescence is then measured on the ViewLux imager equipped with a clear emission filter using a 2 sec exposure. […]
# % is set by controls: 0 for no effect and ±100 for the full control effect; potency is the fitted concentration of half-maximal effect.
Compound,Potency,"activity change, negative = inhibition"
O=C(N/N=C/c1cc(Br)ccc1O)c1ccncc1,1 µM (active),
COc1cc(/C=N/Nc2snc(SC)c2C#N)cc(OC)c1OC,inactive,
CC[C@@]1(O)C(=O)OCc2c1cc1n(c2=O)Cc2cc3c(CN(C)C)c(O)ccc3nc2-1,11.2 µM (active),
Nc1nc(NCCCN2CCOCC2)nc(Nc2ccccc2F)c1[N+](=O)[O-],inactive,
Cc1cccc(N=C2NN=C(c3c(C)[nH]c4ccccc34)CS2)c1,12.6 µM (active),
Cc1[nH]c(-c2ccc(F)cc2)cc1C(=O)N1CCN(c2ccc(Cl)cc2)CC1,22.4 µM (active),
O=C(NC1CCN(Cc2ccccc2)CC1)c1cccc(S(=O)(=O)Nc2ccc(SC(F)F)cc2)c1,14.1 µM (active),
Cc1ccc(-c2nc3ccc(Cl)cn3c2CC(C)(C)C)cc1,,-2.84% [at 11.4 µM] (inactive)
CC1(S(=O)(=O)O)CC(=O)c2ccccc2C1=O (configuration not stated),28.2 µM (active),
CC1CC(C)CN(CCCNC(=O)c2cc3c(s2)-c2ccccc2OC3)C1 (configuration not stated),,-23% [at 11.4 µM] (inactive)
Cc1cc(C)c2nc(N(CCCN(C)C)C(=O)c3ccc4c(c3)OCCO4)sc2c1,28.2 µM (active),
CC(C)NC1CCC(Nc2ccnc3cc(Cl)ccc23)CC1 (configuration not stated),17.8 µM (active),
Cc1cccc(/C=C/C(=O)c2ccc([N+](=O)[O-])o2)c1,3.55 µM (active),
COC(=O)Cc1[nH]n(-c2nc3ccccc3s2)c(=O)c1C(C)=Nc1ccc(C)cc1,0.501 µM (active),
O=C(COc1ccccc1)NCC(=O)N/N=C/c1ccc(O)cc1O,14.1 µM (active),
Brc1cnc2nc(SCc3nc4ccccc4[nH]3)[nH]c2c1,,361% [at 11.4 µM] (inactive)
COc1ccc(C(=O)NCC(=O)N/N=C/c2ccc([N+](=O)[O-])s2)cc1OC,12.6 µM (active),
O=C(CSc1nnnn1-c1ccccc1)Nc1nsc(-c2ccccc2)n1,inactive,
CCOC(=O)C(=CNc1ccc2c(c1)nnn2-c1ccc(Cl)cc1)C(=O)OCC,inactive,
COc1cccc(C(=O)Nc2nc(-c3ccc(S(=O)(=O)N4CCOCC4)cc3)cs2)c1,2.82 µM (active),
O=C(Nc1ccc(Oc2ccc(NC(=O)Nc3ccc([N+](=O)[O-])cc3)cc2)cc1)Nc1ccc([N+](=O)[O-])cc1,2.82 µM (active),
Cc1ccc(CN2CCC(c3cc(-c4ccc(Cl)cc4)n[nH]3)CC2)cc1,22.4 µM (active),
COc1ccc(NS(=O)(=O)c2ccc(C(=O)Nc3c(C)n(C)n(-c4ccccc4)c3=O)cc2)cc1,,0.165% [at 11.4 µM] (inactive)

Compound,Potency,"activity change, negative = inhibition"
COc1ccc(-c2nn(-c3ccccc3)cc2C(=O)NC(=S)NNC(=O)c2ccncc2)cc1,8.91 µM (active),
Oc1[nH]c2ccc(Br)cc2c1N=NC(=S)N1CCOCC1,,43.7% [at 11.4 µM] (inactive)
Cc1ccc(C)c(OCCCC(=O)Nc2nccs2)c1,inactive,
O=C1C=C(NCCc2cc(Br)c(O)c(Br)c2)C(=O)c2ncccc21,8.91 µM (active),
CC1(C)c2[nH]c3ccccc3c2C[C@H]2C(=O)N(Cc3cccc(F)c3)C(=O)N21,20 µM (active),
Oc1c(CN2CCOCC2)cc(COCc2ccccc2)c2cccnc12,3.55 µM (active),
O=C(Nc1nc(-c2ccccn2)cs1)c1ccccc1-n1cnnn1,3.55 µM (active),
O=C(NN=Cc1ccccc1O)c1cccc([N+](=O)[O-])c1,3.98 µM (active),
Cc1sc2cc3c(c(C(=O)c4ccccc4)[n+]2c1C)-c1cccc2cccc-3c12,3.16 µM (active),
CCOC(=O)c1ccc(N=c2sc(C(=O)OC)cc(=O)n2-c2ccc(C(=O)OCC)cc2)cc1,,-3.07% [at 11.4 µM] (inactive)
CN(C)c1ccc2c(c1)OC(N)=C(C#N)C2c1cccc(F)c1 (configuration not stated),inactive,
CCN(Cc1ccccc1)S(=O)(=O)c1ccc(C(=O)Nc2nnc(C3CC3)o2)cc1,2.24 µM (active),
O=C(c1ccco1)N1CCCC(c2nc(-c3ccc(S(=O)(=O)NCc4ccccc4)cc3)no2)C1 (configuration not stated),11.2 µM (active),
O=C(CN1C(=O)c2ccccc2S1(=O)=O)c1ccc(Cl)cc1Cl,1 µM (active),
COC(=O)C(Cc1ccc(O)cc1)NC(=O)C(C)Oc1ccccc1 (configuration not stated),inactive,
O=c1c(Cc2ccccc2)c(O)nc2n1CCS2,inactive,
COc1cc(C(=O)N/N=C(\c2ccccc2)c2ccccn2)cc(OC)c1OC,0.398 µM (active),
Cn1c(=O)c(C#N)c(-c2ccc(F)cc2)c2cc(C(=O)c3cc(Cl)cc(Cl)c3O)cnc21,3.55 µM (active),
O=C(NC(=S)NCc1nc2ccccc2[nH]1)c1ccc(F)cc1,,290% [at 11.4 µM] (inactive)
Cc1cc(Cl)c(C(=O)Nc2cccc(C(F)(F)F)c2)c(C)n1,17.8 µM (active),
COc1cccc(/C=N/NC(=O)c2ccc(-c3ccccc3)cc2)c1O,2 µM (active),
COc1ccc(C(=O)/C=C/c2cccc(OCc3ccccc3)c2)cc1CSCC(=O)O,,-3.73% [at 11.4 µM] (inactive)
O=C(N/N=C/c1ccc(O)cc1O)/C(=C/c1ccccc1)CCO,1.78 µM (active),

Compound,Potency,"activity change, negative = inhibition"
Cc1ccc(C)c(S(=O)(=O)N2CCN(Cc3ccc(O)c4ncccc34)CC2)c1,2.82 µM (active),
COc1cc(Nc2ncc3c(n2)CCN(C(=O)Nc2ccc(C(C)C)cc2)C3)cc(OC)c1OC,,-3.4% [at 11.4 µM] (inactive)
Cc1cccc2sc(NNC(=O)c3ccc(S(=O)(=O)N4CCCC(C)C4)cc3)nc12 (configuration not stated),4.47 µM (active),
O=C(N/N=C/c1cc(Br)ccc1O)C(c1ccncc1)N1CCOCC1 (configuration not stated),10 µM (active),
C[C@@H]1CN([C@H](C)CO)S(=O)(=O)c2ccc(-c3ccc(C#N)cc3)cc2O[C@H]1CN(C)C(=O)Nc1cc(F)ccc1F,12.6 µM (active),
Cc1cc(C)n(-c2nc(NCCN(C)C)c3c4c(sc3n2)COC(C)(C)C4)n1,,-12.1% [at 11.4 µM] (inactive)
Cc1sc2ncnc(NCC(O)c3ccc([N+](=O)[O-])cc3)c2c1C (configuration not stated),5.62 µM (active),
CC(C)CC(=NNC(=O)c1ccncc1)c1cc(Cl)ccc1O,0.282 µM (active),
NC(=O)c1c(NC(=O)c2ccc(S(=O)(=O)N3CCOCC3)cc2)sc2c1CCCCC2,,-13.6% [at 11.4 µM] (inactive)
CCOC(=O)c1c(-c2ccccc2)oc2cc(CN(C)C)c(O)c(CN(C)C)c12,8.91 µM (active),
Cc1cc(C)nc(N/N=C2/CCCC/C2=C\c2ccccc2)n1,3.16 µM (active),
COc1cc(OC)cc(-c2cc3nc(C)c(CCC(=O)O)c(C)n3n2)c1,1 µM (active),
ClC(Cl)(Cl)c1nc2ccccc2n2nncc12,,-25.9% [at 11.4 µM] (inactive)
CCOP(=O)(OCC)C(Cc1ccccc1)N=C(c1ccccc1)c1ccccc1 (configuration not stated),22.4 µM (active),
C[C@@H]1C[C@@H]2O[C@H]2/C=C\C=C\C(=O)Cc2c(Cl)c(O)cc(O)c2C(=O)O1,,25.3% [at 11.4 µM] (inactive)
NC(=Nc1nc(-c2ccccn2)cc2ccccc12)c1ccccn1,0.0398 µM (active),
Cc1cc2c(N=O)c(NO)ccc2[nH]1,10 µM (active),
CC(=O)Nc1ccc(N(CC(O)Cn2c3ccccc3c3ccccc32)S(=O)(=O)c2ccc(C)cc2)cc1 (configuration not stated),20 µM (active),
OC1(c2ccc(Br)cc2)CCNCC1,,0.489% [at 11.4 µM] (inactive)
COc1ccc(/C=C/C(=O)Nc2ccc(C)c(S(=O)(=O)N3CCOCC3)c2)cc1,10 µM (active),
CN(C)CCCNC(=O)/C=C/c1ccc(OCc2c(F)cccc2Cl)cc1,inactive,
O=C(CCC(=O)Nc1ccc(Br)cc1)N/N=C/c1ccccc1O,1.26 µM (active),
O=C1/C(=C/c2ccncc2)CCC/C1=C\c1ccncc1,8.91 µM (active),

Compound,Potency,"activity change, negative = inhibition"
COc1ccc2c(c1)CC(N1CCN(C)CC1)c1cc(OC)ccc1S2 (configuration not stated),28.2 µM (active),
CCc1nc2ccccc2c(C(=O)OCC(=O)Nc2cccc(S(=O)(=O)NC3=NCCCCC3)c2)c1C,14.1 µM (active),
O=C(CN1C(=O)c2ccccc2S1(=O)=O)N1CCc2ccccc21,0.224 µM (active),
COc1ccccc1C(=O)NNC(=S)NC(=O)c1ccco1,7.94 µM (active),
N#Cc1c(N)n(C2OC(CO)C(O)C2O)c2ncnc(N)c12 (configuration not stated),inactive,
O=C(Nc1nccs1)c1cccc(N2C(=O)c3cccc4c([N+](=O)[O-])ccc(c34)C2=O)c1,inactive,
CCCCOC(=O)/C=C\C(=O)NC(N)=O,14.1 µM (active),
Cn1cccc1/C=N/N1CCN(Cc2ccccc2Cl)CC1,inactive,
COC1=CC(=O)C=C(OC)C1(O)CC(C)=O,inactive,
CC1CCCN(c2ncnc3c2cnn3-c2ccc(Cl)cc2)C1 (configuration not stated),22.4 µM (active),
NC(Cc1ccc(Cl)cc1)c1csc(Nc2cc(NCCCO)ncn2)n1 (configuration not stated),inactive,
NC(=O)c1cc([N+](=O)[O-])ccc1NCc1ccc(N)cc1,6.31 µM (active),
C/C(=N\OCC(=O)N/N=C/c1ccccc1O)c1cccs1,12.6 µM (active),
Cc1c(N=C2N=C(NC(=O)Nc3ccc(Cl)cc3)c3ccccc32)c(=O)n(-c2ccccc2)n1C,inactive,
Cc1ccc2nc(NC(=O)/C=C/c3ccc4c(c3)OCO4)sc2c1,inactive,
COc1ccc(CN(C)C(=O)c2cccc(NC(=O)CC3SC(N4CCCCC4)=NC3=O)c2)c(OC)c1 (configuration not stated),10 µM (active),
S=C(Nc1cc(Cl)ccc1Oc1ccccc1)N1CCN(c2ccccn2)CC1,17.8 µM (active),
O=C(COc1ccc(Br)cc1CO)Nc1ccc(S(=O)(=O)N2CCCCC2)cc1,17.8 µM (active),
CC[C@@H]1C(c2cccc(Cl)c2)=NN(c2ccc(Br)cc2)[C@H]1C(=O)N1CCOC1=O,inactive,
O=C(Nc1cnn(C23CC4CC(CC(C4)C2)C3)c1)c1cnn2c(C(F)(F)F)cc(-c3ccco3)nc12,15.8 µM (active),
COc1cc2cc(C(=O)NC(C)c3cccc4ccccc34)c(N)nc2cc1OC (configuration not stated),,-29.5% [at 11.4 µM] (inactive)
COc1ccc(F)cc1-c1cc(NC=O)c2ncc(-c3cccc(C(=O)N(C)C)c3)n2c1,,-8.79% [at 11.4 µM] (inactive)
Cc1ccc(C)c(N2CCN(C(=O)C34CC5CC(C3)CC(n3nnc(C)n3)(C5)C4)CC2)c1,11.2 µM (active),
